IEC-6 cytotox: kills IEC-6 intestinal cells in KLF5 counter-screen; IEC-6 cytotoxicity, luminescence viability; actives 0.78% (n = 290,000); inhibition, % at 5 µM; AID 1825;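 note: 0% = plate median of test compound wells and 100% = cytotoxic reference compound wells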
Ba/F3 V617F tox: reduce viability of Ba/F3 cells dependent on JAK2V617F | actives 1.1% (n = 220,000) | inhibition, % at 5.6 µM | AID 1446 | Ba/F3 EpoR-JAK2V617F viability, ATP luminescence;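 active = inhibition above the campaign mean plus 3 SD over all tested compounds, cut at about 24% in these data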;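 note: cytokine-independent growth of Ba/F3 cells driven by EpoR plus mutant JAK2; 0% = DMSO-treated cells and 100% = JAK inhibitor I control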
APP 5UTR inh: APP translation inhibition; SH-SY5Y APP 5'UTR-luciferase reporter, luminescence; inhibition, % at 2 µM; actives 0.82% (n = 190,000); AID 1285;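 active = inhibition above a set limit, derived from the sample mean plus 3 SD, cut at about 45% in these data; inconclusive = one replicate passes the limit while the other fails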
aSyn UTR inh: 5' untranslated region of α-synuclein, MLPCN primary screen; alpha-synuclein 5'UTR reporter, inhibitor activity; inhibition, % (tested at 7.5 µM); actives 0.82% (n = 300,000); in the data active = inhibition above about 60%; inconclusive = no clear call, values can overlap the other calls;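 note: H4 neuroglioblastoma cells stably carrying SNCA 5'UTR luciferase fusion; 0% = DMSO wells and 100% = positive control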
BaF3 tox: reduces parental Ba/F3 cell viability, JAK2V617F counter-screen; actives 1.1% (n = 220,000); inhibition, % at 5.6 µM; CellTiter-Glo ATP luminescence;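 active = inhibition above a per-campaign cutoff, the mean inhibition of all tested compounds plus 3 SD, cut at about 27% in these data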;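 note: 0% = DMSO wells and 100% = JAK Inhibitor I control wells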
KLF5 inhibitor: kruppel-like factor 5 inhibition. DLD-1 KLF5 promoter-luciferase reporter, luminescence. actives 0.23% (n = 290,000). inhibition, % at 5 µM;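 active = inhibition above a per-plate limit of that plate's mean compound inhibition plus 3 SD, cut at about 60% in these data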;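 note: 0% = DMSO wells and 100% = LY294002 at 200 µM; higher means less KLF5 promoter-driven luciferase light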
IEC-6 cytotox cf: confirmation of cytotoxic compounds in rat IEC-6 intestinal epithelial cells | shares compounds with IEC-6 cytotox | IEC-6 rat intestinal epithelial viability, luminescence | inhibition, % at 5 µM | actives 63% (n = 1,900) | AID 1907;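 note: 0% = vehicle and 100% = reference cytotoxic drug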
Numbers without * were called inactive; ? = inconclusive; / = not tested or not shown. Only some compounds are listed: those with a hit (about 2.1% of all), similar ones and a draw of the others. Cut-off read from the data, not from the text of the source, unless noted: active = inhibition above about 22%; inactive = the rest.

SMILES	IEC-6 cytotox	Ba/F3 V617F tox	APP 5UTR inh	aSyn UTR inh	BaF3 tox	KLF5 inhibitor	IEC-6 cytotox cf
CC1=CC(C)(C)N(S(=O)(=O)c2ccc(F)cc2)c2ccc(C)cc21	7	-2	10	8	0	-27	/
COc1ccccc1C(=O)O/N=C(\N)c1ccccn1	8	3	/	31	10	-90	/
Nc1nonc1-n1nnc(C(=O)N/N=C/c2cc(Br)ccc2O)c1CNc1ccccc1	39*	/	/	70*	/	28	41*
CCc1ccc(CNC(=O)C2CC(=O)N(C3CCCC3)C2)cc1 (configuration not stated)	-1	/	/	10	/	-5	/
COc1ccc(F)cc1Cn1nc(C(=O)O)c2ccccc2c1=O	36*	/	/	6	/	0	21
COc1ccc(C)cc1NC(=O)CNC(c1ccccc1)c1ccc(C)cc1 (configuration not stated)	69*	/	/	103*	/	52	51*
Cc1cccc2nc(CSc3nnc(N)s3)cn12	1	6	-3	-33	8	-21	/
CC(C)Cc1nnc(NC(=O)C2CSC3(C)CCC(=O)N23)s1 (configuration not stated)	/	/	/	-12	/	/	/
COc1ccc(C(Nc2cc(C)ccn2)c2ccc3ccc(C)nc3c2O)cc1 (configuration not stated)	4	-3	/	4	3	-14	/
NS(=O)(=O)c1ccc(N/N=C/c2cn(-c3ccccc3)nc2-c2cccs2)c([N+](=O)[O-])c1	-5	3	1	-49	3	-7	/
Cc1ccc(NC(=O)c2nc(S(=O)(=O)Cc3ccccc3)ncc2Cl)cc1	97*	/	/	36	/	13	19
Cc1cccc(CS(=O)(=O)c2ncc(Cl)c(C(=O)NCc3ccccc3)n2)c1	62*	/	/	64*	/	7	29*
Cc1ccccc1CS(=O)(=O)c1ncc(Cl)c(C(=O)Nc2ccc(F)cc2)n1	61*	/	/	64*	/	9	10
CCOc1ccc(N=Cc2c(C)[nH]n(-c3nc4ccccc4[nH]3)c2=O)cc1	30*	28*	5	39	34*	-23	53*
O=C(c1ccc(Br)cc1)C(CN1CCOCC1)c1ccccc1 (configuration not stated)	26*	/	/	-152	/	-32	8
CCn1ncc(C2=NOC(C(=O)NCc3ccc(Cl)cc3)C2)c1C (configuration not stated)	83*	21	49*	1	11	54	51*
Cn1cccc1/C=C1\SC(=Nc2ccccc2)NC1=O	68*	76*	/	46	72*	39	57*
Cc1cc2cc3c(cc2nc1SCC(=O)N1CCCC1)OCCO3	30*	/	/	2	/	-4	38*
Cc1cnc(CNC(=O)CC2C(=O)NCCN2Cc2cccc(F)c2F)cn1 (configuration not stated)	3	/	/	-18	/	-10	/
COc1ccccc1/C=N\NC(=O)c1c(C)nc2ccc(Cl)cn12	8	/	/	-13	/	-6	/
COc1cccc(CNC(=O)c2nnn(CC(=O)Nc3ccc(Br)cc3)c2N)c1	34*	/	/	86*	/	0	18
OCC[C@@H]1C[C@H](O)[C@@H](O)[C@]2(OCCc3ccccc32)O1	1	/	/	-1	/	-8	/
Cc1c(O)ccc2c(CN(C)Cc3ccccc3)cc(=O)oc12	58*	-2	/	16	2	-39	15
COc1ccccc1CNC(=O)CN(C)Cc1ccc(SC)cc1	1	/	/	9	/	3	/
Cc1ccc(F)c(NC(=S)Nc2cccc3ccccc23)c1	65*	/	/	-2	/	-80	-2
SMILES	IEC-6 cytotox	Ba/F3 V617F tox	APP 5UTR inh	aSyn UTR inh	BaF3 tox	KLF5 inhibitor	IEC-6 cytotox cf
Cc1cc(C)n(/N=C/c2cccs2)c(=O)c1C#N	71*	3	0	-12	2	-31	5
Cc1c(C(=O)N2CCC(C(N)=O)CC2)oc2ccc(Br)cc12	/	/	/	-24	/	/	/
O=C(NCCN1CCOCC1)c1ccncc1	-8	-1	-14	11	1	3	/
CC1=Nc2ccccc2/C1=C/c1sc(=N)n(-c2nccs2)c1O	27*	0	8	63*	15	-34	41*
CN1CCN(c2ccc(NC(=O)c3ccc(-c4ccc(Br)cc4)o3)cc2)CC1	25*	6	2	29	10	-33	-6
CSCCOC(=O)c1[nH]c2c(c1C)C(=O)CC(c1ccco1)C2 (configuration not stated)	74*	72*	95*	33	73*	59	48*
c1ccc(-c2noc(-c3cccnc3)n2)nc1	7	3	-75	-48	9	-112	/

Screens (PubChem BioAssay)
